We go through twelve molecules from PubChem BioAssay (NCI).

This is part of a sample that, as a whole, favours compounds with a hit. Of some 83,000 tested, about 20% had one in any assay.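 Plates (96-well) were seeded with cells, treated with compound at one concentration, and incubated for 48 hours before percent growth was determined.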 Unmarked numbers belong to inactive results. The source made the active and inactive calls. The calls were made as follows: active = growth percent below 10; inactive = the rest.

Holding throughout (assay): NCI-60 one-dose screen, 48 h (100 = growth as untreated, 0 = no growth, -100 = all killed)
What all share (conditions): 10 µM unless noted

The subject of assay [1] is SR leukemia.
In assay [2] the test system is RPMI-8226 leukemia.
In assay [3] the test system is OVCAR-8 ovarian.
Assay [4] deals with OVCAR-5 ovarian.
The subject of assay [5] is OVCAR-4 ovarian.
Assay [6] concerns SK-OV-3 ovarian.
In assay [7] the test system is IGROV1 ovarian.
The subject of assay [8] is OVCAR-3 ovarian.
Assay [9] has as its system HS 578T breast.
For assay [10], the system named is NCI/ADR-RES ovarian.

On to `O=C(CSc1nc(-c2ccc(Cl)cc2)cn1-c1ccc(Cl)cc1)c1ccc(Br)cc1`, for which the growth is 92.7% in assay [1]; 86.1% in assay [2]; 48% in [3]; 84.1% in [4]; 9.78% (active) in [5]; 79% in [6]. In addition, the growth in assay [7] was 59.9%; in assay [8] it was 84.9%; in assay [9] it was 63.2%; in assay [10] it was 70.6%.
As for `Cc1ccnc2nc(C(=O)OCC(=O)Nc3ccc(-c4ccccc4)cc3)nn12`, the growth in [1] is 53.3%; in assay [2] it was 98.1%; in assay [3] it was 102%; in [4], 96%; in [5], 95%; in [6] it was 116%. Besides, the growth in [7] was -5.67% (active); in [8] it was 112%; in [9], 125%; in assay [10] it was 98.3%.
Turning to `CC/C=C\C[C@H](O)C/C=C1/C(=O)C(Cl)=C[C@@H]1C/C=C\CCCC(=O)OC`, the growth is 1.41% (active) in assay [1]; -12.2% (active) in assay [2]; 1.69% (active) in assay [3]; -30% (active) in [4]; -47.3% (active) in assay [5]; 8.03% (active) in assay [6]. Further, the growth was -12.6% (active) in [7], -87.8% (active) in assay [8], 35.2% in assay [9] and 14% in [10].
With `COc1ccc(C(=O)/C=C/c2cccc([N+](=O)[O-])c2)c(OC)c1`, the growth was 4.78% (active) in [1]; -16.8% (active) in [2]; 18.2% in [3]; 41.9% in assay [4]; 26.6% in assay [5]; 77% in assay [6]. In addition, the growth in [7] is 7% (active); in assay [8] it was 18.6%; in assay [9] it was 74.6%; in assay [10], 11.2%.
`O=S(=O)(NCCCNc1nccc(-c2c(-c3ccccc3)nc3sccn23)n1)c1ccc(F)cc1`: the growth in [1] is 34.6%; in [2] it was 38.8%; in [3], 26.2%; in assay [4], 111%; in assay [5], 36.2%; in [6], 59.1%. Besides, the growth in assay [7] was 32.9%; in [8], 49.6%; in [9], 72%; in assay [10] it was 22.4%.
Consider `COc1cc(NS(C)(=O)=O)ccc1Nc1c2ccc([N+](=O)[O-])cc2nc2c(C)cccc12`, for which the growth in [1] is 15.6%; in assay [2], -19.8% (active); in [3] it was 13.7%; in [4], 36.8%; in assay [5], 49.1%; in assay [6] it was 11.2%. The growth was -2.46% (active) in assay [7], -13% (active) in [8], 58.4% in assay [9] and 58.6% in [10].
Turning to `CC(C)CCC[C@@H](C)[C@H]1CC[C@H]2[C@@H]3CC[C@H]4C/C(=N/O)CC[C@]4(C)[C@H]3CC[C@]12C`, the growth is 99.6% in assay [1]; 101% in [2]; 96.8% in assay [3]; 112% in [4]; 119% in assay [5]; 104% in [6]. Moreover, the growth is 111% in assay [7], 113% in assay [8], 101% in [9] and 111% in assay [10].
As for `O=C(Nc1cccc(C(F)(F)F)c1)Nc1ccc(OCc2nnc(-c3ccccc3)o2)c(F)c1`, the growth in assay [1] is 5.85% (active); in assay [2], 2.02% (active); in [3] it was 38.5%; in assay [4], 50.9%; in [5], 34.5%; in assay [6] it was 69.1%. Further, the growth in assay [7] was 45.9%; in assay [8] it was 15.6%; in [9], 39.2%; in assay [10] it was 37%.
For `COC12CC(=O)C(C(C)=O)=C(O)C1(C)c1c(O)c(C)c(O)c(C(C)=O)c1O2` (centres undefined), the growth in [1] was 69.9%; in assay [2] it was 44.5%; in assay [3] it was 58.7%; in [4], 99.7%; in assay [5] it was 85.9%; in [6], 104%. The results for the growth in assay [7], in assay [8] and in [9] were 68.9%, 59.2% and 75.4%, respectively.
With `Clc1ccc2c(c1)NC1(CCSc3ccccc31)n1nccc1-2` (centres undefined), the growth in [1] is 91.6%; in assay [2], 94.6%; in assay [3] it was 100%; in [4] it was 92.6%; in [5] it was 103%; in assay [6] it was 111%. The growth in [7] was 102%; in assay [8], 94.6%; in assay [9], 110%; in assay [10], 98.6%.
For `COC(=O)[C@H]1[C@H](OC)[C@@H](OC(=O)/C=C/c2ccncc2)CC2CN3CCc4c([nH]c5cc(OC)ccc45)[C@@H]3C[C@@H]21` (some centres undefined), the growth in assay [1] is 78.3%; in [2], 57.4%; in assay [3], 81%; in assay [4], 106%; in assay [5], 60.8%; in [6], 89.1%. Moreover, the growth in assay [7] was 85.2%; in assay [8], 89.8%; in assay [9] it was 77.5%; in assay [10] it was 81.8%.
`CCOC(=O)CC(C#N)(CC(=O)OCC)C(=O)OCC`: the growth was 100% in assay [1]; 96.1% in assay [2]; 88.8% in [3]; 99.9% in [4]; 104% in [5]; 117% in [6]. The growth was 118% in assay [7], 112% in [8], 117% in assay [9] and 106% in assay [10].
